In the library only some 19% were active in any assay of this set; here they are far more common.
TDP1 cell noCPT = qHTS for Inhibitors of human tyrosyl-DNA phosphodiesterase 1 (TDP1): qHTS in cells in absence of CPT | hit rate 15% among 420,000 | AID 686978, 2013 | Potency, µM (series often up to 46.2 µM), for the others: at the top dose activity change, negative = growth inhibition, hits mostly inhibitors | DT40 Tdp1-/- hTDP1 cells, no CPT, ATP luminescence, 48 h; note: potency is the fitted concentration of half-maximal effect; nearly all actives have a fitted effect of over 55% in size
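Growth of hTDP1-complemented DT40 Tdp1-knockout cells is measured by ATP luminescence after at least 48 hr compound exposure at 37 °C, with DMSO substituting for the 20 nM CPT used in the parallel screen.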
HT1080 IDH1KD tx = kills HT-1080 cells with IDH1 knockdown | HT-1080 IDH1 knockdown viability, ATP luminescence, 48 h | Potency, µM (top dose mostly 46.1 µM), without a hit: at the top dose activity, negative = toxicity, usual class: cytotoxic | hit rate 2% among 360,000;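 note: potency is the fitted concentration of half-maximal effect; 0% = DMSO wells and -100% = cell-free medium wells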
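CellTiter-Glo luminescence after 48 h compound exposure at 37 degrees C of IDH1-knockdown HT-1080 cells in 5% FBS RPMI. %Activity scaled between DMSO wells and cell-free media wells, with curves fitted and assigned curve classes.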
ELG1 repair inh = blocks ELG1-dependent DNA repair in HEK293T cells | HEK293T ELG1-luciferase reporter, luminescence, 16 h; DNA damage induced by 5-fluorouridine | Potency, µM (top dose mostly 46.1 µM), without a hit: top-dose activity change, negative = inhibition, usual class: inhibitors | hit rate 2.3% among 330,000 | AID 504467; note: potency is the fitted concentration of half-maximal effect; nearly all actives have a fitted effect of over 55% in size
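5-Fluorouridine DNA damage + compound/DMSO, 2,000 cells/well, 16 h, 37 °C/5% CO2. ONE-Glo, 30 min RT, luminescence. Readout = decrease in reporter signal.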
HT1080NT lethal = kills 2HG-producing HT-1080-NT fibrosarcoma cells; HT-1080-NT fibrosarcoma viability, CellTiter-Glo ATP luminescence, 48 h; Potency, µM (series often up to 46.1 µM), inactives show top-dose activity, negative = less viability, hits mostly cytotoxic; hit rate 1.6% among 360,000; AID 686970;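 note: NT is the 2HG producing partner of a matched IDH1 knockdown line; potency is the fitted concentration of half-maximal effect; 0% = DMSO-treated cells and -100% = media-only wells without cells; nearly all actives have a fitted effect of over 55% in size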
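A 48-hour cytotoxicity screen used HT-1080-NT cells plated 2 hours before compound delivery. ATP-based CellTiter-Glo luminescence measured viability, normalized to DMSO and no-cell controls.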
DT40 TDP1 CPT = growth inhibition of DT40 Tdp1-/-;hTDP1 cells with camptothecin (screen for TDP1 inhibitors) | chicken DT40 Tdp1-/-;hTDP1 cells + 20 nM CPT, ATP luminescence, 48 h | Potency, µM (doses to about 46.2 µM), inactives show at the top dose activity change, negative = growth inhibition, hits mostly inhibitors | hit rate 12% among 420,000 | AID 686979; note: potency is the fitted concentration of half-maximal effect; nearly all actives have a fitted effect of over 55% in size
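Chicken DT40 Tdp1-/- cells stably complemented with human TDP1 were seeded at 400 cells/well in medium containing 20 nM camptothecin, exposed to pin-transferred compounds, and grown at 37 °C for at least 48 hr. Viability was read as ATP luminescence.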
IL1B secr inh = inflammasome signaling inhibition, IL-1 beta readout | THP-1 LPS/ATP IL-1B secretion, AlphaLISA, 16 h; stronger effect = lower value | AID 743279 | activity change, % at 57.5 µM | hit rate 4.7% among 360,000; in the data active = activity change below about -50%; inconclusive = mostly about -30% to -49%
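THP-1 cells pretreated 1 hr with compounds (up to 57.5 uM final), then stimulated with LPS (250 ng/mL final) plus ATP (1.25 mM final); secreted IL-1B measured by AlphaLISA after 16 hr, decreased signal indicating inhibition.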
* = called active by the depositor; ? = inconclusive; nt = no result shown. Unless noted, calls come from the whole dose curve; as a rule, active = well fitted curve in the direction sought with a large enough effect; inconclusive = small, poorly fitted or top-dose-only effect, or another doubt; inactive = no such curve, though single readings can be large; an effect the other way counts as inactive or inconclusive. Unless noted, % is set by controls: 0 for no effect and ±100 for the full control effect.

SMILES	TDP1 cell noCPT	HT1080 IDH1KD tx	ELG1 repair inh	HT1080NT lethal	DT40 TDP1 CPT	IL1B secr inh
CC1C(=O)Nc2ccc(S(=O)(=O)N3CCN(c4cccc(C(F)(F)F)c4)CC3)cc2NC1=O (centres undefined)	-69%	-21%	-14%	-8%	26µM*	-6
CCOc1ccc(CCN2C(=O)C(=O)N([C@@H](Cc3ccccc3)CN3CCC[C@H]3CN3C(=O)C(=O)NC[C@@H]3Cc3ccccc3)C[C@@H]2Cc2ccccc2)cc1	23µM*	?	nt	?	?	?
COCOc1cccc(CN2CCC(C)(Oc3cccc(C#N)c3)C2)c1 (centres undefined)	-34%	-14%	nt	-11%	?	-15
O=C(O)/C=C/C(=O)NCc1cn(-c2ccccc2)nc1-c1cccc(Br)c1	-2%	-14%	11%	-18%	2%	-58*
COc1cccc(OC)c1C(=O)Nc1cccc2c1CCCC2	5%	3%	-15%	0%	-20%	?
CN(Cc1ccc(C(C)(C)C)cc1)C(=O)C1CCN(C(=O)Nc2ccccc2)CC1	23µM*	-24%	?	-19%	?	-60*
Cc1noc(C)c1NC(=O)Nc1cccc2c1O[C@H](CN(C)C(=O)Nc1ccc3c(c1)OCO3)[C@@H](C)CN([C@H](C)CO)C2=O	3%	8%	?	5%	6%	-10
CC1=Nc2cc(C(=O)NCCCOC(C)C)ccc2Sc2ccccc21	21µM*	8.2µM*	?	?	16µM*	13
CS(=O)(=O)N1CCc2cc(C(=O)Nc3ccc(O)cc3)ccc21	0%	-7%	-1%	-5%	6%	12
Cc1nc2cnc(N(C)C)nc2n(C2CC2)c1=O	1%	nt	nt	nt	-12%	nt
CC1CCCC2(C1)NC(=S)c1c(sc3c1CCCC3)N2 (centres undefined)	3.7µM*	-4%	?	-11%	?	-2
O=C(Cc1ccc(-c2ccccc2)cc1)NCCS(=O)(=O)N1CCN(c2ccccc2F)CC1	15µM*	nt	nt	nt	10µM*	nt
Cc1ccc(CSC2=NCCN2S(=O)(=O)c2ccc(C)cc2)cc1	?	-7%	nt	-13%	23µM*	10
CC(=O)c1ccc(NC(=O)Nc2ccc3snnc3c2)cc1	21µM*	nt	nt	nt	12µM*	nt
COc1cccc(/C=C/c2nc(C#N)c(N3CCN(C)CC3)o2)c1	23µM*	nt	nt	nt	23µM*	nt
CCOc1ccccc1CNC(=O)c1ccc(NC(=O)C2=CSCCO2)cc1	23µM*	1%	9%	0%	?	-6
CCOCCCNC(=O)c1cn(CC)c2ccc(S(=O)(=O)N(C)C3CCCCC3)cc2c1=O	?	-6%	?	?	-52%	?
CCC(CC)CN1C(Nc2ccccc2)=NC[C@@H]1CC(C)C	?	2%	-6%	-13%	?	-10
COC(=O)c1ccccc1NC(=S)N(Cc1ccc2c(c1)OCO2)Cc1cc2ccc(OC)cc2[nH]c1=O	?	-6%	7.3µM*	0%	-1%	5
CN(C)c1ncc2nc(CCc3ccccc3)c(=O)n(Cc3ccc(F)cc3)c2n1	-27%	nt	nt	nt	2%	nt
CCN(CC)S(=O)(=O)c1cccc(NC(=O)CSc2nnc(N)s2)c1	?	-5%	-9%	-6%	1%	40
COc1cc(C(=O)Nc2cc(C)nn2-c2ccccc2)cc(OC)c1OC	?	-21%	27%	-1%	-35%	-27
O=C(N/C(=C/c1ccc(Br)cc1)C(=O)N1CCCCC1)c1ccccc1F	?	-11%	?	-3%	?	-25
CN(C(=O)c1cccc(NC(=O)Cc2ccc(NC(=O)C3CCCN(C(=O)C4CCCCC4)C3)cc2)c1)C1CCC1 (centres undefined)	?	8%	nt	9%	?	-6
O=C(CCN1CCN(c2ccc([N+](=O)[O-])cc2)CC1)c1ccc(Cl)cc1	4.6µM*	2%	6%	9%	3.7µM*	-24
SMILES	TDP1 cell noCPT	HT1080 IDH1KD tx	ELG1 repair inh	HT1080NT lethal	DT40 TDP1 CPT	IL1B secr inh
Cc1cccc(NC(=O)CN2CCC(NC(=O)C3CCCCC3)CC2)c1C	?	9%	-9%	19%	-20%	0
Cc1ccc(OCCSc2nc(NC(C)C)nc(NC(C)C)n2)cc1	?	-20%	-2%	-14%	?	11
Cc1ccc(Cn2c(C(CO)Nc3nc(-c4ccc(Cl)c([N+](=O)[O-])c4)cs3)nc3ccccc32)cc1 (centres undefined)	?	-26%	nt	?	?	?
N#Cc1nc(COc2ccccc2Cl)oc1NCCc1ccccc1	16µM*	nt	nt	nt	?	nt
Cc1cc(NC(=O)C(C)Oc2ccccc2)no1 (centres undefined)	-18%	17%	16%	12%	2%	20
COc1ccc(-c2cncc3nccn23)cc1OC	0%	-9%	nt	0%	6%	-6
COc1ccc2oc3cc(C)[n+]([O-])c(-c4ccc(C)cc4)c3c2c1	0.21µM*	-13%	?	-3%	?	-23
C[C@@H](NC(=O)[C@@H]1CCCN1C(=O)[C@@H]1CCCN1C(=O)OC(C)(C)C)c1ccccc1	-15%	16%	nt	9%	-8%	0
CCOC(=O)c1sc2nc(N3CCOCC3)c3c(c2c1N)CCCC3	-19%	8%	-22%	19%	?	-4
CCN(CC)S(=O)(=O)c1cccc(C(=O)NCC(c2ccccc2)N(C)C)c1 (centres undefined)	-6%	2%	8%	2%	5%	-21
O=[N+]([O-])c1nn(-c2ccc3c(c2)OCCO3)n(O)c1=Nc1ccc(Cl)cc1	16µM*	-3%	?	-29%	23µM*	?
C=CCN(c1ccccc1)S(=O)(=O)c1cccc(C(=O)NCC(c2ccc(OC)cc2)N2CCCCC2)c1 (centres undefined)	5.8µM*	-24%	1%	-20%	5.8µM*	-66*
CC(=O)Nc1ccc(S(=O)(=O)Nc2cccn(Cc3ccc(C)cc3)c2=O)cc1	?	-11%	?	-1%	?	20
Cc1cc2nc(-c3ccccc3)c(Cc3cccc(F)c3)n2c(C)c1Br	16µM*	-25%	nt	-20%	?	0
Cc1ccc(C(=O)Nc2c(-c3ccc(Cl)cc3)[nH][nH]c2=O)cc1	16%	3%	nt	2%	-20%	-14
OCCCn1c(C(CO)Nc2nc(-c3ccc(Cl)cc3)cs2)nc2ccccc21 (centres undefined)	16µM*	-16%	nt	-13%	?	?
Cn1nnnc1Sc1ccc([N+](=O)[O-])cc1Cl	-9%	-22%	14%	2%	4%	24
COP(=O)(OC)OC(C(=O)c1ccccc1)c1ccccc1 (centres undefined)	19%	3%	nt	-5%	12%	15

Screening results as filed in PubChem.
